High-throughput results as filed in PubChem.
ELG1 repair inh = ELG1-dependent DNA repair inhibition | HEK293T ELG1-luciferase reporter, luminescence, 16 h; DNA damage induced by 5-fluorouridine | Potency, µM (titrated, usually from 46.1 µM), for the others: at the highest dose activity change, negative = inhibition, actives largely listed as inhibitors | 2.3% of 330,000 active; note: potency is the fitted concentration of half-maximal effect; nearly all actives have a fitted effect of over 55% in size
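In this reporter screen, reduction of luminescence relative to DMSO vehicle indicated activity. Compounds and 5-fluorouridine were added together to 2,000 cells per well, incubated for 16 hr at 37 °C, then developed with ONE-Glo.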
B2AR arrestin = recruits beta-arrestin to the human beta2-adrenergic receptor; Potency, µM (highest dose often 46.1 µM), for the others: at the top dose activation, actives largely listed as activators; 0.02% of 330,000 active; P07550; beta-arrestin recruitment to beta2AR, cell-based reporter;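 note: potency is the fitted concentration of half-maximal effect; 0% = DMSO controls and full agonism = EC100 isoproterenol or metaproterenol; nearly all actives have a fitted effect of over 65% in size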
RORg inh = inhibitors of mouse ROR gamma transcriptional activity | P51450 | Drosophila S2 Gal4-RORgamma UAS-luciferase reporter, 20 h | 5.4% of 310,000 active | AID 2551 | Potency, µM (doses to about 53.6 µM), for the others: at the highest dose activity change, negative = inhibition, usual class: inhibitors; note: potency is the fitted concentration of half-maximal effect; nearly all actives have a fitted effect of over 60% in size
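Read-out: Photinus luciferase luminescence; inhibitors lower reporter signal. Insect Schneider cells with Gal4-ROR gamma fusion under metallothionein promoter, UAS reporter; 700 uM final copper sulfate induction, 20 hr, ambient temperature.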
TSHR antagonist = human thyrotropin receptor antagonism. TSHR-expressing cells, TSH-stimulated cAMP HTRF, 2 h; stronger effect = lower value. activity change, negative = inhibition, % at 11.5 µM. 0.2% of 330,000 active. P16473. AID 504810;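 active = activity change below a set negative limit, meaning inhibition stronger than a set level, cut at about -70% in these data; inconclusive = activity change between two set negative limits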
Target sequence (P16473 whole entry, looked up): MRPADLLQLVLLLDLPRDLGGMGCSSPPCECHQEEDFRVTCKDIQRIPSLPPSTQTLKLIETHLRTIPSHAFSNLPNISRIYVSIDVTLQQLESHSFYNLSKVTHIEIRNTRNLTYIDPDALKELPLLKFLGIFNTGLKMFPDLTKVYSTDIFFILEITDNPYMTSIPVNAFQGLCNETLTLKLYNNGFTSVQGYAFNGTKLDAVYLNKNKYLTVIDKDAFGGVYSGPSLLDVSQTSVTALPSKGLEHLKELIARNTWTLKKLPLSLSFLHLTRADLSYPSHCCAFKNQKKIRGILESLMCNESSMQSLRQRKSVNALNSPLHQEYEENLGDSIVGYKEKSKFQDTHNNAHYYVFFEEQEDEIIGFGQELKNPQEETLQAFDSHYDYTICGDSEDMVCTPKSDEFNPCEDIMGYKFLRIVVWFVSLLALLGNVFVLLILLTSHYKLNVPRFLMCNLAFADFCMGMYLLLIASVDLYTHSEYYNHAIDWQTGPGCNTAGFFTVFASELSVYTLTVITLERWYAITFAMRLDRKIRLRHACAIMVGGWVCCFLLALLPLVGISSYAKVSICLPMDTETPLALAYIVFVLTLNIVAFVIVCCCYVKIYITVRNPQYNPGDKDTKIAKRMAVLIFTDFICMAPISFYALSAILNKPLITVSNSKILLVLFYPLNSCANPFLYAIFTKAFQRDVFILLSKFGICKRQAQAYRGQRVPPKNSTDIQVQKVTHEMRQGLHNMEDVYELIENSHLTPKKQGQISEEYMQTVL
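TSHR-expressing cells were treated with compounds, then stimulated with TSH at EC80 (4nM final) for 2 hours at 37 deg C. Cellular cAMP was measured by HTRF competition between lysate cAMP and cAMP-d2 for a cryptate-labelled anti-cAMP antibody.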
VP16 counter = inhibits Gal4-VP16 luciferase reporter, ROR gamma counter-screen. 3.5% of 310,000 active. Drosophila S2 Gal4-VP16 UAS-luciferase, luminescence, 20 h. Potency, µM (doses to about 53.6 µM), inactives show at the highest dose activity, negative = inhibition, most hits filed as inhibitors;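 note: Gal4-VP16 expression switched on by copper sulfate through the metallothionein promoter; potency is the fitted concentration of half-maximal effect; nearly all actives have a fitted effect of over 50% in size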
* = called active by the depositor; u = inconclusive; x = no result given; [ ] = remark or other dose. Compounds with a hit are over-represented: about 7.5% of the library has one in this group of screens. Unless noted, calls come from the whole dose curve; as a rule, active = well fitted curve in the direction sought with a large enough effect; inconclusive = small, poorly fitted or top-dose-only effect, or another doubt; inactive = no such curve, though single readings can be large; an effect the other way counts as inactive or inconclusive. Unless noted, % is set by controls: 0 for no effect and ±100 for the full control effect.

SMILES	ELG1 repair inh	B2AR arrestin	RORg inh	TSHR antagonist	VP16 counter
CC1(C)Cc2c(cnn2-c2ccc(F)cc2)C(NC(=O)CCN2CCCC2=O)C1 (centres undefined)	u	0%	43%	1	u
Fc1ccccc1/C=C/c1ccc2ccccc2n1	u	-2%	-36%[10 µM]	-1	u
Cc1cccc(NC(=S)/N=C(\N)Nc2nc(C)c3ccc(C)cc3n2)c1	u	-1%	1µM*	1	3.5µM*
CC(C)(C)n1nnnc1C(c1cccnc1)N(Cc1ccccc1)Cc1ccco1 (centres undefined)	0%	0%	-10%	3	-13%
Cc1cccc(NC(=S)NNC(=S)NC2CCCCC2)c1C	3%	-1%	13µM*	-12	u
COc1cccc2[nH]c3c(N4CCCCC4)ncnc3c12	u	-1%	-38%	x	1%
Cc1ccc(OC(C)C(=O)N(Cc2cccs2)C2CCS(=O)(=O)C2)cc1C (centres undefined)	-4%	0%	20%	3	1%
COc1ccc(CNC(=O)[C@H](C)NC(=O)C2CCN(C(=O)[C@@H](N)Cc3ccccc3)CC2)cc1	22%	0%	-22%	6	2%
Cc1cc(C)c(NC(=S)N(CCN2CCCCC2)Cc2ccco2)c(C)c1	-11%	-1%	10µM*	0	-8%[10 µM]
COc1ccc(C(=O)O/N=C(\N)c2ccccn2)cc1	u	0%	14µM*	-8	18µM*
CC(=O)Nc1ccc(S(=O)(=O)N2CCN(C)CC2)cc1	4%	0%	-30%	2	-1%
O=C(Nc1ccc([N+](=O)[O-])cc1)c1cc(Cl)sc1Cl	-7%	0%	u	-13	24%
COC(=O)[C@@H]1C[C@@]2(O)[C@H](O)[C@H](O)[C@H](O)C[C@H]2N1Cc1ccc(N2CCN(C)CC2)cc1	x	x	13%	x	4%
CCN(CC)c1ccc(-c2nnc(SCC(=O)Nc3ccccc3C#N)n2-c2ccccc2)cc1	u	0%	18µM*	-17	-25%
CCc1cc(=O)oc2cc(C)cc(OCC(=O)NC(Cc3c[nH]c4ccc(O)cc34)C(=O)O)c12 (centres undefined)	6%	-1%	-1%	9	-1%
COc1ccc(/C=C\C(=O)Nc2ccccc2C(=O)O)cc1OC	x	x	u	x	1.1µM*
Cc1oc(-c2ccc(-c3ccccc3)cc2)nc1CN(C)C1CCOC1 (centres undefined)	u	0%	14µM*	-13	u
O=C(O)C1CCC[C@@H]2[C@@H]3CC(CN12)[C@@H]1CCCCN1C3 (some centres undefined)	x	x	-13%	x	-1%
COc1ccc(C(=O)CCN2CCN(c3ccccc3OC)CC2)cc1	7%	0%	19%	15	2.8µM*
Cc1[nH]nc(-c2ccc(OCc3cnn(-c4ccccc4)c3)c(C)c2O)c1Oc1ccccc1	-16%	-2%	7.9µM*	6	u
Cc1cc(C(=O)OCC(=O)Nc2ccccc2C#N)c(C)o1	u	-2%	x	-5	x
CCOC(=O)c1c(NC(=O)C(C)N2CCN(C(=O)c3ccco3)CC2)sc2c1CCCC2 (centres undefined)	7.3µM*	0%	-35%	-6	11µM*
Cc1ccc(-c2cc(C(=O)Nc3c(C)n(C)n(-c4ccccc4)c3=O)c3ccccc3n2)cc1	13µM*	-1%	x	-7	x
Cc1ccc(CN2CCN(Cc3ccco3)CC2)cc1	-8%	-1%	-13%	6	-4%
CCCCc1ncc(CN2CCC(n3nccc3NC(=O)c3ccccc3Cl)CC2)[nH]1	10µM*	-1%	6%	22	-2%
SMILES	ELG1 repair inh	B2AR arrestin	RORg inh	TSHR antagonist	VP16 counter
COP1(=O)CC(O)C(O)C(COCc2ccccc2)O1 (centres undefined)	x	x	-17%	x	-6%
COc1ccc(-n2c(Cc3ccccc3)nnc2SCc2ccc([N+](=O)[O-])cc2)cc1	-23%	0%	43%	4	-8%
Cc1c(CC(=O)N[C@@H](C)C(=O)O)c(=O)oc2cc3oc4c(c3cc12)CCCC4	2%	0%	-32%	3	-14%
C/C(=N\NC(=O)c1ccccc1OCCOc1ccccc1)c1ccccc1F	18µM*	2%	x	-1	x
Cc1ccc(/C=N/NC(=O)c2nnn(-c3nonc3N)c2CN(C)c2ccccc2)s1	13%	0%	18µM*	-8	u
NCC1CCCCC1CC(=O)O (centres undefined)	x	x	6%	x	-4%
COc1ccc(-n2cnnc2SCC(=O)N2CCN(c3ccccc3)CC2)cc1	u	-2%	25%	27	3%
CC(C)c1ccc(-n2c(-c3ccccc3)c[n+]3c2CCc2ccccc2-3)cc1	2.3µM*	4%	4.5µM*	-36	3.5µM*
O=C(CCCn1c(=O)c2sccc2n(Cc2ccc(F)cc2)c1=O)NCc1ccco1	21µM*	0%	38%	-11	27%
CNC(=S)Nc1ccc(Br)cc1	15%	7%	35µM*	8	-2%
N#Cc1ccccc1Sc1ccccc1C(=O)OCC(=O)NC12CC3CC(CC(C3)C1)C2	21µM*	0%	38%	-24	u
O=[N+]([O-])c1cc(-c2nnc(N3CCOCC3)c3ccccc23)ccc1N1CCOCC1	u	0%	u	-11	-11%
O=C(Nc1ccc(Cl)c(S(=O)(=O)N2CCOCC2)c1)c1ccc2c(c1)OCO2	6.5µM*	-1%	x	-16	x
O=C1c2ccccc2C(=O)c2c1ccc(O)c2O	x	x	-35%	x	-10%
Cc1cc(-n2c(SCC(=O)Nc3ccc(F)c(F)c3)nc3n[nH]c(C)c3c2=N)ccc1Cl	0%	0%	-44%	-18	u
O=C(Nc1ccc(-c2nc3ccccc3[nH]2)cc1)c1ccc2c(c1)OCO2	u	0%	u	6	11µM*
CCCCn1c(-c2cccnc2)n[nH]c1=S	7%	1%	u	0	-28%
Cc1ccc(-c2noc(C3CCN(S(=O)(=O)c4ccc5c(c4)OCCO5)CC3)n2)o1	23µM*	0%	16%[10 µM]	3	u
Cc1cc(N2CCN(C)CC2)ccc1NC(=O)c1c2c(nc3ccccc13)CCN(Cc1ccccc1)C2	u	0%	11µM*	2	11µM*
CCOc1ccc2c(c1)C(C)=CC(C)(C)N2S(=O)(=O)c1ccc(C)cc1	-1%	0%	4µM*	1	u
O=c1c(-c2ccccc2)nc2cnc(N3CCNCC3)nc2n1Cc1cccs1	x	x	-23%	x	-6%
Cc1ccc(NC(=O)CCc2nnc3ccc(N4CCC5(CC4)OCCO5)nn23)nc1	5.8µM*	1%	-10%	22	-1%
CC(NC(=O)Nc1ccccc1Cl)c1ccc2c(c1)OCO2 (centres undefined)	u	0%	26%	-2	6%
CCOC(=O)N/C(N)=N/c1nc2ccccc2s1	u	0%	u	-4	28µM*
COc1ccccc1Oc1ccc2c(c1)C(=O)N(c1cccc3ncccc13)C2=O	3%	0%	u	-33	10µM*
Fc1ccccc1-c1n[nH]c(=S)n1CC1CCCO1 (centres undefined)	8%	0%	11µM*	-8	-11%
CCOc1c(Cl)cc(/C=C/C(=O)N(CC)CC(=O)Nc2ccc(NC(C)=O)cc2)cc1OC	15µM*	0%	x	-2	x
